Compound activity: PubChem, Broad Institute
BL2 CD40 inh – CD40 pathway inhibition in BL2 cells | BL2 NF-kB luciferase reporter, CD40L-induced, 4 h | hit rate 0.94% among 83,000 | inhibition, % at 10 µM;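 active = mean inhibition of at least 50% with a set share of replicates also reaching that level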;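 note: 0% = neutral control wells and 100% = IKK inhibitor VII at 50 µM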
Numbers without * were called inactive; [ ] = dose if it differs, or a comment. The full list was thinned out, with hits kept by preference.

SMILES	BL2 CD40 inh
O=C1Nc2ccccc2CCc2ccccc21	3
COc1cccc(NC(=O)N(C)C[C@H]2Oc3ncc(/C=C/c4ccccc4)cc3C(=O)N([C@@H](C)CO)C[C@H]2C)c1	1[25 µM]
O=C(N1CCN(CCO)CC1)N1c2ccccc2CCc2ccccc21	3
C[C@@H]1CN([C@H](C)CO)C(=O)c2cc(NC(=O)c3ccncc3)ccc2O[C@@H](C)CCCCO[C@H]1CN(C)Cc1ccc(Cl)c(Cl)c1	36[25 µM]
O=C(N/N=C/c1cccc(O)c1)c1ccc2c(c1)OCCO2	75*
O=C(NCc1ccccn1)C1CCN(S(=O)(=O)c2ccccc2)CC1	9
CCC(=O)N1[C@@H]2c3ccc(-c4ccccc4)c(=O)n3C[C@@H]2[C@@H](CO)[C@@H]1C(=O)N1CCCCC1	4[25 µM]
Cc1cc(C(=O)COC(=O)c2ccc(Cl)c(S(N)(=O)=O)c2)c(C)n1CC1CCCO1 (stereo not given)	18
COc1ccc(N2CC(C(=O)Nc3ccccc3C(=O)NC3CC3)CC2=O)cc1 (stereo not given)	9
O=C(c1ccco1)N1CCN(S(=O)(=O)c2ccc3c(c2)CCN3C(=O)C2CCC2)CC1	9
CCC(=O)N1CC[C@@H]2[C@@H](CO)N(C)c3ccc(-c4ccc(C#N)cc4)cc3[C@@H]21	11[25 µM]
CC(C)c1ccc(NC(=O)Nc2nc(C(N)COCc3ccccc3)cs2)cc1 (stereo not given)	57*
O=C(NCc1ccccn1)C1CCCN(S(=O)(=O)c2ccccc2)C1 (stereo not given)	26*
COc1ccc(C#Cc2ccc3c(c2)[C@@H]2[C@@H](CCN2C(=O)c2ccccc2F)[C@@H](CO)N3C)cc1	-5[25 µM]
CSC1SCC2C(=O)N(C)C(C(C)C)C(=O)OCC(NC(=O)c3cnc4ccccc4n3)C(=O)NC(C)C(=O)N(C)C1C(=O)N(C)C(C(C)C)C(=O)OCC(NC(=O)c1cnc3ccccc3n1)C(=O)NC(C)C(=O)N2C (stereo not given)	92*
CC(CC(=O)N1CCN(S(=O)(=O)c2ccc([N+](=O)[O-])cc2)CC1)c1ccccc1 (stereo not given)	7
OC[C@H]1[C@@H](c2ccc(-c3cncnc3)cc2)[C@@H]2CN(CC3CCOCC3)CCCCN12	-3[25 µM]
O=C(OCC(=O)N1CCCC1)c1ccccc1C(=O)c1ccccc1	-33
CCC(=O)N(C)C[C@@H]1Oc2ncc(C#Cc3ccccc3OC)cc2C(=O)N([C@H](C)CO)C[C@@H]1C	-5[25 µM]
CC(C)C(=O)NC(c1ccc([N+](=O)[O-])cc1)c1c(O)ccc2ccccc12 (stereo not given)	11
CC(NCC(=O)Nc1cc(S(=O)(=O)N2CCOCC2)ccc1Cl)c1ccc(Cl)cc1Cl (stereo not given)	15
Cc1ccc(-c2ccc(C3[C@@H]4CN(C(=O)Nc5ccc(C(F)(F)F)cc5)C[C@H]3N4)cc2)cc1 (stereo not given in full)	25[25 µM]
CCCN1[C@@H]2c3ccc(-c4ccncc4)c(=O)n3C[C@H]1[C@H](CO)[C@H]2C(=O)NCC1CC1	0[25 µM]
Cc1noc(C)c1S(=O)(=O)Nc1ccc2c(c1)C(=O)N([C@@H](C)CO)C[C@@H](C)[C@@H](CN(C)Cc1ccc3c(c1)OCO3)OCCCC[C@@H](C)O2	12
O=C(N[C@@H]1CC[C@@H](CCNS(=O)(=O)c2ccc(F)cc2)O[C@H]1CO)C1CCC1	2[25 µM]
SMILES	BL2 CD40 inh
C[C@H](CO)N1C[C@H](C)[C@H](CN(C)C(=O)NC2CCCCC2)Oc2ccc(N(C)C)cc2CC1=O	2[25 µM]
CCCC(=O)O[C@]1(C(=O)COC(C)=O)CC[C@H]2[C@@H]3C[C@H](F)C4=CC(=O)C=C[C@]4(C)[C@@]3(F)[C@@H](O)C[C@@]21C	56*
Cc1ccc(-c2cc(C(=O)N3CC(C)OC(C)C3)c3ccccc3n2)o1 (stereo not given)	114*
O=C(Nc1ccc2c(c1)CCC2)c1cccs1	-78
C[C@H](CO)N1C[C@H](C)[C@@H](CN(C)Cc2cccc(F)c2)OCc2ccccc2-c2c(n(C)c3ccccc23)C1=O	20
CC(C)(C)C1CCc2[nH]nc(C(=O)O)c2C1 (stereo not given)	1
Cc1ccccc1C(=O)Nc1c(C(=O)N(CCN(C)C)Cc2ccco2)oc2ccccc12	18
C[C@H]1CN([C@@H](C)CO)C(=O)c2c(c3ccccc3n2C)-c2ccccc2CO[C@H]1CN(C)S(=O)(=O)c1ccc(Cl)cc1	3
COc1ccc(S(=O)(=O)Nc2ccc3c(c2)C(=O)N([C@H](C)CO)C[C@@H](C)[C@@H](CN(C)Cc2ccc(C(F)(F)F)cc2)OCCCC[C@H](C)O3)cc1	58*[25 µM]
C[C@H](NC(=O)C[C@H]1CC[C@@H]2[C@H](COC[C@@H](O)CN2C(=O)Nc2cccc(Cl)c2)O1)c1ccccc1	9[25 µM]
O=C(c1ccc([N+](=O)[O-])o1)N1CCN(c2nc3ccc(F)cc3s2)CC1	32*
CCOC(=O)N1CCN(Cc2ccc(O)c3ncccc23)CC1	65*
CC(=O)N(C)C[C@H]1Oc2ccc(N(C)C)cc2CC(=O)N(C)C[C@@H]1C	6
C[C@@H]1CN([C@@H](C)CO)C(=O)Cc2cc(NS(=O)(=O)c3ccc(F)cc3)ccc2O[C@H]1CN(C)Cc1ccncc1	7[25 µM]
COCC(=O)Nc1ccc2c(c1)[C@@H]1C[C@@H](CC(=O)N[C@H](C)c3ccccc3)O[C@@H](CO)[C@@H]1O2	-9[25 µM]
Cc1ccc(S(=O)(=O)N(C)C[C@@H]2OCCCC[C@H](C)Oc3ccc(NS(=O)(=O)c4ccc(F)cc4)cc3C(=O)N([C@H](C)CO)C[C@@H]2C)cc1	-4
COc1ccc2oc(C(=O)NCC(c3ccco3)N(C)C)c(C)c2c1 (stereo not given)	1
CN(C)c1ccc(C(=O)c2ccccc2C(=O)O)cc1[N+](=O)[O-]	11
CN1CCN(C(=O)C[C@H]2CC[C@H]3[C@@H](COC[C@@H](O)CN3C(=O)c3ccccc3F)O2)CC1	2[25 µM]
COc1ccc2c3c([nH]c2c1)[C@@H](CO)N(C(=O)c1ccccc1)CC31CN(C(=O)c2cccc(F)c2)C1	12
N#C[C@H]1[C@H](c2ccc(C#CC3CCCCC3)cc2)[C@H](CO)N1C(=O)Nc1ccc(F)cc1	51*[25 µM]
COc1ccc(C(=O)ON=C2CCN(C)CC2)cc1	11
CO[C@H]1CN(C)C(=O)c2ccc(NC(=O)C3CCCC3)cc2OC[C@H](C)NC[C@H]1C	-2
Cc1ccc(S(=O)(=O)N(C)C[C@H]2Oc3c(NS(C)(=O)=O)cccc3C(=O)N([C@H](C)CO)C[C@@H]2C)cc1	-2[25 µM]
COc1ccc(C2NC(C(=O)O)Cc3c2[nH]c2ccccc32)cc1OC (stereo not given)	-14
